Values joined by “and” are separate entries in the source; they are usually repeats but may differ in a detail not shown here. Equal entries are not always repeated. Screen size: about 5,500 compounds; about 2,000 (36%) were called active. Not shown: some 18% with an inconclusive outcome. Cut-off read from the data, not from the text of the source: active = normalized growth mostly below about 0.91 (no sharp cut-off); inconclusive = no clear call, values can overlap the other calls; inactive = mostly above about 0.92. Some of the results follow.
Test: chemical genetic growth profiling, strain panel (AID 1159580);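 note: tested at 20 µM; growth read once vehicle control cultures reached saturation at 30 °C; 1 = growth at the plate median or of vehicle wells; lower values mean less growth of the strain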
Settings: S. cerevisiae deletion strains, growth OD

Measured: normalized growth

NCCCCN=C(N)N
inactive: locus YAL013W, strain DEP1, active compounds read low 1 | locus YAL021C, strain ccr4, active compounds read low 1.02 | locus YAL026C, strain drs2, active compounds read low 1.03 | locus YAL030W, strain snc1, active compounds read low 1.03 | locus YAL040C, strain CLN3, active compounds read low 1 | locus YBL061C, strain skt5, active compounds read low 1.01 | locus YBR009C, strain hhf1, active compounds read low 1.02 | locus YBR021W, strain FUR4, active compounds read low 0.983 | locus YBR023C, strain chs3, active compounds read low 1.03 | locus YBR171W, strain sec66, active compounds read low 1.03 | locus YBR229C, strain ROT2, active compounds read low 0.996 | locus YBR231C, strain swc5, active compounds read low 1.01 | locus YBR279W, strain paf1, active compounds read low 1.01 | locus YCL011C, strain gbp2, active compounds read low 1.03 | locus YCL016C, strain dcc1, active compounds read low 1.01 | locus YCL029C, strain bik1, active compounds read low 0.979 | locus YCL061C, strain MRC1 (second series), active compounds read low 1.01 | locus YCL069W, strain vba3, active compounds read low 1.02 | locus YCR088W, strain abp1, active compounds read low 1.04 | locus YDL005C, strain med2, active compounds read low 1.04 | locus YDL035C, strain GPR1, active compounds read low 1.02 | locus YDL040C, strain nat1, active compounds read low 1.02 | locus YDL074C, strain BRE1, active compounds read low 0.992 | locus YDL101C, strain DUN1, active compounds read low 0.998 | locus YDL134C, strain PPH21, active compounds read low 1.04 | locus YDL185W, strain tfp1, active compounds read low 0.976 | locus YDL192W, strain arf1, active compounds read low 0.986 | locus YDR001C, strain nth1, active compounds read low 1.01 | locus YDR069C, strain doa4, active compounds read low 1.02 | locus YDR101C, strain arx1, active compounds read low 0.968 | locus YDR137W, strain rgp1, active compounds read low 1.04 | locus YDR150W, strain NUM1, active compounds read low 1 | locus YDR159W, strain sac3, active compounds read low 1 | locus YDR162C, strain NBP2, active compounds read low 1.01 | locus YDR195W, strain ref2 1.04 | locus YDR297W, strain sur2, active compounds read low 1.02 | locus YDR318W, strain mcm21, active compounds read low 1 | locus YDR334W, strain swr1, active compounds read low 1.02 | locus YDR335W, strain msn5, active compounds read low 1.03 | locus YDR363W, strain ESC2, active compounds read low 0.994 | locus YDR388W, active compounds read low 0.976 | locus YDR392W, strain spt3, active compounds read low 0.992 | locus YDR502C, strain sam2, active compounds read low 0.987 | locus YEL003W, strain gim4, active compounds read low 1.02 | locus YEL037C, strain rad23, active compounds read low 1.02 | locus YEL061C, strain CIN8 (second series), active compounds read low 1.03 | locus YEL061C, strain CIN8, active compounds read low 1 | locus YER002W, strain NOP16, active compounds read low 1.03 | locus YER015W, strain faa2, active compounds read low 1.03 | locus YER016W, strain bim1, active compounds read low 1.01 | locus YER110C, active compounds read low 0.977 | locus YER111C, strain swi4, active compounds read low 1.03 | locus YER155C, strain BEM2 (second series), active compounds read low 1.02 | locus YER155C, strain BEM2, active compounds read low 0.981 | locus YER167W, strain BCK2, active compounds read low 0.999 | locus YFR010W, strain ubp6, active compounds read low 1.04 | locus YGL078C, strain dbp3, active compounds read low 0.981 | locus YGL086W, strain mad1, active compounds read low 0.963 | locus YGL167C, strain pmr1, active compounds read low 1.02 | locus YGL173C, strain kem1, active compounds read low 1.02 | locus YGL227W, strain vid30, active compounds read low 1.02 | locus YGL240W, strain doc1, active compounds read low 1.02 | locus YGL248W, strain PDE1, active compounds read low 1 | locus YGL253W, strain hxk2, active compounds read low 1.02 | locus YGR078C, strain PAC10, active compounds read low 1 | locus YGR135W, strain pre9, active compounds read low 1 | locus YGR229C, strain SMI1, active compounds read low 1.01 | locus YGR252W, strain gcn5, active compounds read low 1.09 | locus YHR013C, strain ard1, active compounds read low 1.12 | locus YHR027C, strain rpn1, active compounds read low 1.02 | locus YHR030C, strain SLT2, active compounds read low 0.993 and 1.01 | locus YHR079C, strain IRE1 (second series), active compounds read low 0.987 | locus YHR079C, strain IRE1, active compounds read low 1.01 | locus YHR094C, strain hxt1, active compounds read low 0.974 | locus YHR142W, strain chs7, active compounds read low 1.05 | locus YHR200W, strain rpn10, active compounds read low 0.987 | locus YIL066C, strain RNR3, active compounds read low 0.994 | locus YIL073C, strain SPO22, active compounds read low 1.03 | locus YIL125W, strain kgd1, active compounds read low 0.974 | locus YIR030C, strain dcg1, active compounds read low 0.988 | locus YJL092W, strain hpr5, active compounds read low 1.02 | locus YJL095W, strain BCK1 (second series), active compounds read low 1.03 | locus YJL095W, strain BCK1, active compounds read low 1.02 and 0.995 | locus YJL115W, strain asf1, active compounds read low 1.03 | locus YJL129C, strain trk1, active compounds read low 1.06 | locus YJL134W, strain LCB3, active compounds read low 0.998 | locus YJL154C, strain vps35, active compounds read low 1.02 | locus YJL164C, strain tpk1, active compounds read low 1.02 | locus YJL166W, strain qcr8, active compounds read low 1.02 | locus YJL168C, strain set2, active compounds read low 0.981 | locus YJL187C, strain SWE1 (second series), active compounds read low 0.997 | locus YJL187C, strain SWE1, active compounds read low 1.02 | locus YJR043C, strain POL32, active compounds read low 0.993 | locus YJR066W, strain TOR1, active compounds read low 0.973 | locus YKL009W, strain mrt4, active compounds read low 1 | locus YKL068W, active compounds read low 0.994 | locus YKL085W, strain MDH1 (second series), active compounds read low 0.993 | locus YKL085W, strain MDH1, active compounds read low 0.993 | locus YKL160W, strain elf1, active compounds read low 1.02 | locus YKL190W, strain CNB1, active compounds read low 1.01 | locus YKR001C, strain vps1, active compounds read low 0.963 | locus YKR026C, strain gcn3, active compounds read low 1.02 | locus YKR091W, strain srl3, active compounds read low 1.02 | locus YLL001W, strain dnm1, active compounds read low 1.01 | locus YLL026W, active compounds read low 1.02 | locus YLL041C, strain sdh2, active compounds read low 1.02 | locus YLR027C, strain aat2, active compounds read low 1.03 | locus YLR039C, strain RIC1, active compounds read low 1.01 | locus YLR058C, strain SHM2, active compounds read low 1.01 | locus YLR102C, strain apc9, active compounds read low 0.985 | locus YLR113W, strain HOG1, active compounds read low 1 | locus YLR221C, strain rsa3, active compounds read low 1.01 | locus YLR258W, strain gsy2, active compounds read low 1.02 | locus YLR262C, strain YPT6 (second series), active compounds read low 1.04 | locus YLR262C, strain YPT6, active compounds read low 1.06 | locus YLR268W, strain sec22, active compounds read low 0.957 | locus YLR320W, strain mms22, active compounds read low 1.02 | locus YLR330W, strain CHS5, active compounds read low 0.978 | locus YLR342W, strain FKS1 (second series), active compounds read low 1.01 | locus YLR342W, strain FKS1, active compounds read low 1.01 | locus YLR357W, strain rsc2, active compounds read low 1.05 | locus YLR370C, strain arc18, active compounds read low 1.03 | locus YLR371W, strain rom2, active compounds read low 0.972 | locus YLR384C, strain iki3, active compounds read low 1.03 | locus YLR418C, strain cdc73, active compounds read low 1.01 | locus YML016C, strain PPZ1, active compounds read low 0.991 | locus YML032C, strain rad52, active compounds read low 1.02 | locus YML120C, strain ndi1, active compounds read low 1.04 | locus YML124C, strain tub3, active compounds read low 0.987 | locus YMR058W, strain fet3, active compounds read low 1.02 | locus YMR078C, strain ctf18, active compounds read low 0.986 | locus YMR125W, strain sto1, active compounds read low 1.03 | locus YMR129W, active compounds read low 1.02 | locus YMR205C, strain PFK2, active compounds read low 1.02 | locus YMR223W, strain ubp8, active compounds read low 1 | locus YMR231W, strain pep5, active compounds read low 1.03 | locus YMR263W, strain SAP30, active compounds read low 1.01 | locus YMR307W, strain GAS1, active compounds read low 1.04 and 0.995 | locus YNL067W, strain RPL9B, active compounds read low 1.01 | locus YNL071W, strain lat1, active compounds read low 1.02 | locus YNL153C, strain GIM3, active compounds read low 1.01 | locus YNL175C, strain NOP13, active compounds read low 0.997 | locus YNL183C, strain NPR1, active compounds read low 0.959 | locus YNL197C, strain WHI3, active compounds read low 1.01 | locus YNL209W, strain ssb2, active compounds read low 1.02 | locus YNL224C, strain SQS1, active compounds read low 1.01 | locus YNL233W, strain BNI4, active compounds read low 0.988 | locus YNL248C, strain rpa49, active compounds read low 1.02 | locus YNL250W, strain rad50, active compounds read low 0.974 | locus YNL271C, strain bni1, active compounds read low 0.976 | locus YNL298W, strain CLA4, active compounds read low 0.969 | locus YNL307C, strain MCK1, active compounds read low 0.973 | locus YNL322C, strain KRE1 (second series), active compounds read low 1.03 | locus YNL322C, strain KRE1, active compounds read low 1 | locus YNR049C, strain mso1, active compounds read low 1.02 | locus YNR052C, strain pop2, active compounds read low 0.995 | locus YOL012C, strain htz1 0.814 | locus YOL147C, strain pex11, active compounds read low 0.993 | locus YOR001W, strain rrp6, active compounds read low 1.03 | locus YOR061W, strain CKA2, active compounds read low 1 | locus YOR069W, strain VPS5, active compounds read low 0.994 | locus YOR070C, strain gyp1, active compounds read low 1.02 | locus YOR080W, strain dia2, active compounds read low 1.03 | locus YOR083W, strain WHI5 (second series), active compounds read low 1.01 | locus YOR083W, strain WHI5, active compounds read low 1.01 | locus YOR106W, strain vam3, active compounds read low 1.04 | locus YOR136W, strain idh2, active compounds read low 0.972 | locus YOR144C, strain elg1, active compounds read low 0.984 | locus YOR184W, strain ser1, active compounds read low 0.985 | locus YOR265W, strain rbl2, active compounds read low 1.02 | locus YOR270C, strain vph1, active compounds read low 1.05 | locus YOR290C, strain snf2, active compounds read low 1.01 | locus YOR316C, strain cot1, active compounds read low 0.983 | locus YPL051W, strain arl3, active compounds read low 1.01 | locus YPL078C, strain atp4, active compounds read low 1.03 | locus YPL106C, strain sse1, active compounds read low 1.04 | locus YPL240C, strain hsp82, active compounds read low 1.02 | locus YPL256C, strain CLN2, active compounds read low 0.994 | locus YPR119W, strain clb2, active compounds read low 0.988 | locus YPR141C, strain kar3, active compounds read low 0.988 | locus YPR163C, strain tif3, active compounds read low 0.975 | locus YPR167C, strain met16, active compounds read low 0.986 | strain wtn01, active compounds read low 0.939

Reference: PubChem BioAssay AID1159580 (chemical genetic matrix, 2015)
